Screen size: about 5,500 compounds; about 2,000 (36%) were called active. Not shown: some 18% with an inconclusive outcome. Cut-off read from the data, not from the text of the source: active = normalized growth mostly below about 0.91 (no sharp cut-off); inconclusive = no clear call, values can overlap the other calls; inactive = mostly above about 0.92. Some of the results follow.
Test: chemical genetic growth profiling, strain panel (AID 1159580);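 note: tested at 20 µM; growth read once vehicle control cultures reached saturation at 30 °C; 1 = growth at the plate median or of vehicle wells; lower values mean less growth of the strain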
Settings: S. cerevisiae deletion strains, growth OD
[1] = locus YAR019C, strain CDC15, active compounds read low
[2] = locus YBL105C, strain PKC1, active compounds read low
[3] = locus YBR135W, strain CKS1, active compounds read low
[4] = locus YBR136W, strain MEC1, active compounds read low
[5] = locus YBR160W, strain CDC28, active compounds read low
[6] = locus YDL017W, strain CDC7, active compounds read low
[7] = locus YDL028C, strain MPS1, active compounds read low
[8] = locus YDL101C, strain DUN1, active compounds read low
[9] = locus YDL108W, strain KIN28, active compounds read low
[10] = locus YDL132W, strain cdc53, active compounds read low
[11] = locus YDL214C, strain PRR2, active compounds read low
[12] = locus YDR052C, strain DBF4, active compounds read low
[13] = locus YDR054C, strain cdc34, active compounds read low
[14] = locus YDR226W, strain ADK1, active compounds read low
[15] = locus YDR477W, strain SNF1, active compounds read low
[16] = locus YER123W, strain YCK3, active compounds read low
[17] = locus YER133W, strain GLC7, active compounds read low
[18] = locus YFL009W, strain cdc4, active compounds read low
[19] = locus YFL029C, strain CAK1, active compounds read low
[20] = locus YFR003C, strain YPI1, active compounds read low
[21] = locus YFR019W, strain FAB1, active compounds read low
[22] = locus YFR028C, strain CDC14, active compounds read low
[23] = locus YGR040W, strain KSS1, active compounds read low
[24] = locus YGR052W, strain FMP48, active compounds read low
[25] = locus YGR092W, strain DBF2, active compounds read low
[26] = locus YHR030C, strain SLT2, active compounds read low
[27] = locus YHR079C, strain IRE1, active compounds read low
[28] = locus YHR082C, strain KSP1, active compounds read low
[29] = locus YHR205W, strain SCH9, active compounds read low
[30] = locus YIL147C, strain SLN1, active compounds read low
[31] = locus YJL095W, strain BCK1, active compounds read low
[32] = locus YJL128C, strain PBS2, active compounds read low
[33] = locus YJL157C, strain FAR1, active compounds read low
[34] = locus YJR016C, strain ILV3, active compounds read low
[35] = locus YJR066W, strain TOR1 (second series), active compounds read low
[36] = locus YJR066W, strain TOR1, active compounds read low
[37] = locus YKL048C, strain ELM1, active compounds read low
[38] = locus YKL067W, strain YNK1, active compounds read low
[39] = locus YKL101W, strain HSL1, active compounds read low
[40] = locus YKL193C, strain SDS22, active compounds read low
[41] = locus YKL203C, strain TOR2, active compounds read low
[42] = locus YLR113W, strain HOG1, active compounds read low
[43] = locus YLR133W, strain CKI1, active compounds read low
[44] = locus YLR403W, strain SFP1, active compounds read low
[45] = locus YML070W, strain DAK1, active compounds read low
[46] = locus YMR001C, strain CDC5, active compounds read low
[47] = locus YMR205C, strain PFK2 (second series), active compounds read low
[48] = locus YMR277W, strain FCP1, active compounds read low
[49] = locus YNL006W, strain LST8, active compounds read low
[50] = locus YNL020C, strain ARK1, active compounds read low
[51] = locus YNL161W, strain CBK1, active compounds read low
[52] = locus YNL183C, strain NPR1, active compounds read low
[53] = locus YNL207W, strain RIO2, active compounds read low
[54] = locus YNL222W, strain SSU72, active compounds read low
[55] = locus YNL307C, strain MCK1 (second series), active compounds read low
[56] = locus YOL078W, strain AVO1, active compounds read low
[57] = locus YOL136C, strain PFK27, active compounds read low
[58] = locus YOR061W, strain CKA2, active compounds read low
[59] = locus YOR119C, strain RIO1, active compounds read low
[60] = locus YOR231W, strain MKK1, active compounds read low
[61] = locus YOR329C, strain SCD5, active compounds read low
[62] = locus YPL031C, strain PHO85, active compounds read low
[63] = locus YPL153C, strain RAD53, active compounds read low
[64] = locus YPL204W, strain HRR25, active compounds read low
[65] = locus YPL209C, strain IPL1, active compounds read low
[66] = locus YPL256C, strain CLN2, active compounds read low
[67] = locus YPR025C, strain CCL1, active compounds read low
[68] = locus YPR106W, strain ISR1, active compounds read low
[69] = locus YPR111W, strain DBF20, active compounds read low
[70] = strain NNK1, active compounds read low
[71] = strain TSCII, active compounds read low

Measured: normalized growth

Cc1nc(-c2ccccn2)nc(SCc2ccccc2)c1Cl
active: [26] 0.843 | [42] 0.802
inactive: [1] 0.946 | [2] 0.945 | [3] 0.941 | [4] 0.94 | [5] 0.954 | [6] 0.949 | [7] 0.939 | [8] 0.942 | [9] 0.94 | [10] 0.93 | [11] 0.844 | [12] 0.94 | [13] 0.922 | [14] 0.942 | [15] 0.849 | [16] 0.747 | [17] 0.826 | [18] 0.935 | [19] 0.935 | [20] 0.943 | [21] 0.887 | [22] 0.94 | [23] 0.829 | [24] 0.853 | [25] 0.705 | [27] 0.766 | [28] 0.849 | [29] 0.86 | [30] 0.935 | [31] 0.862 | [32] 0.927 | [33] 0.798 | [34] 0.936 | [35] 0.786 | [36] 0.792 | [37] 0.96 | [38] 0.849 | [39] 0.875 | [40] 0.937 | [41] 0.869 | [43] 0.876 | [44] 0.772 | [45] 0.816 | [46] 0.942 | [47] 0.864 | [48] 0.941 | [49] 0.94 | [50] 0.827 | [51] 0.942 | [52] 0.826 | [53] 0.921 | [54] 0.943 | [55] 0.807 | [56] 0.938 | [57] 0.834 | [58] 0.815 | [59] 0.843 | [60] 0.819 | [61] 0.946 | [62] 0.791 | [63] 0.793 | [64] 0.834 | [65] 0.952 | [66] 0.934 | [67] 0.942 | [68] 0.95 | [69] 0.955 | [70] 0.945 | [71] 0.933

Cc1nc(-c2ccccn2)nc(N(C)Cc2ccccc2)c1Cl
inactive: [1] 0.951 | [2] 0.961 | [3] 0.967 | [4] 0.955 | [5] 0.968 | [6] 0.962 | [7] 0.956 | [8] 0.962 | [9] 0.951 | [10] 0.961 | [11] 0.997 | [12] 0.965 | [13] 0.948 | [14] 0.956 | [15] 0.971 | [16] 0.93 | [17] 0.975 | [18] 0.953 | [19] 0.94 | [20] 0.963 | [21] 1 | [22] 0.976 | [23] 0.964 | [24] 1.04 | [25] 0.863 | [26] 0.932 | [27] 0.95 | [28] 0.998 | [29] 0.954 | [30] 0.952 | [31] 0.966 | [32] 0.973 | [33] 0.972 | [34] 0.969 | [35] 0.958 | [36] 0.952 | [37] 0.982 | [38] 0.97 | [39] 0.945 | [40] 0.96 | [41] 1.01 | [42] 1 | [43] 0.968 | [44] 0.959 | [45] 0.966 | [46] 0.956 | [47] 0.981 | [48] 0.964 | [49] 0.975 | [50] 0.973 | [51] 0.964 | [52] 1 | [53] 0.959 | [54] 0.96 | [55] 0.922 | [56] 0.96 | [57] 0.963 | [58] 0.941 | [59] 0.991 | [60] 0.994 | [61] 0.955 | [62] 0.952 | [63] 0.943 | [64] 0.938 | [65] 0.958 | [66] 0.985 | [67] 0.963 | [68] 0.974 | [69] 0.976 | [70] 0.979 | [71] 0.953
